Screening data: PubChem, several laboratories
Sampled rows, rich in hits. Any-hit rate of the full collection: about 6.6%.
BoNT-F LC inh – BoNT/F light chain protease inhibitors, primary screen, biochemical, flow cytometry, MLPCN library | Botulinum neurotoxin type F light chain protease (Clostridium botulinum) | inhibition, % at 10 µM | Multiplex microsphere protease cleavage assay | AID 588497, 2011 | hit rate 0.22% among 360,000; in the data active = inhibition above about 35%, passing the limit was not always enough; inconclusive = no clear call, values can overlap the other calls; also: plate controls were buffer without enzyme for full effect and enzyme alone for no effect
GDH-TPI counter-1 – GDH-TPI coupling enzyme inhibitors, primary screen, artefact control for M. tuberculosis FBA inhibitor project, biochemical, absorbance, full deck; GDH-TPI coupled enzyme counterscreen, NADH absorbance; AID 588335, 2011; hit rate 1.2% among 360,000; inhibition, % at 4.8 µM; in the data active = inhibition above about 30%;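 also: 0% = DMSO wells and 100% = wells lacking the enzyme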
BoNT A protease – BoNT/A light chain protease inhibitors, primary screen, biochemical, flow cytometry, MLPCN library; multiplex microsphere protease substrate cleavage; inhibition, % at 10 µM; hit rate 0.17% among 360,000; AID 588499, 2011; in the data active = inhibition above about 30%; inconclusive = no clear call, values can overlap the other calls; also: plate controls were buffer without enzyme for full effect and enzyme alone for no effect
Bead autofluor – compound fluorescence in toxin protease inhibitor counterscreen; compound autofluorescence counterscreen, microsphere flow cytometry; active compounds read high; fluorescence intensity (no concentration beside the values); hit rate 3.1% among 360,000; in the data active = fluorescence intensity above about 16000; inconclusive = no clear call, values can overlap the other calls
Anthrax LF inh2 – Bacillus anthracis LF protease inhibitors, primary screen, biochemical, multiplex microsphere, MLPCN library; hit rate 0.12% among 360,000; multiplex microsphere protease cleavage assay; inhibition, % at 10 µM; Lethal factor (Bacillus anthracis), P15917; in the data active = inhibition above about 30%; inconclusive = no clear call, values can overlap the other calls; also: plate controls were buffer without enzyme for full effect and enzyme alone for no effect
Target sequence (P15917 whole entry, looked up): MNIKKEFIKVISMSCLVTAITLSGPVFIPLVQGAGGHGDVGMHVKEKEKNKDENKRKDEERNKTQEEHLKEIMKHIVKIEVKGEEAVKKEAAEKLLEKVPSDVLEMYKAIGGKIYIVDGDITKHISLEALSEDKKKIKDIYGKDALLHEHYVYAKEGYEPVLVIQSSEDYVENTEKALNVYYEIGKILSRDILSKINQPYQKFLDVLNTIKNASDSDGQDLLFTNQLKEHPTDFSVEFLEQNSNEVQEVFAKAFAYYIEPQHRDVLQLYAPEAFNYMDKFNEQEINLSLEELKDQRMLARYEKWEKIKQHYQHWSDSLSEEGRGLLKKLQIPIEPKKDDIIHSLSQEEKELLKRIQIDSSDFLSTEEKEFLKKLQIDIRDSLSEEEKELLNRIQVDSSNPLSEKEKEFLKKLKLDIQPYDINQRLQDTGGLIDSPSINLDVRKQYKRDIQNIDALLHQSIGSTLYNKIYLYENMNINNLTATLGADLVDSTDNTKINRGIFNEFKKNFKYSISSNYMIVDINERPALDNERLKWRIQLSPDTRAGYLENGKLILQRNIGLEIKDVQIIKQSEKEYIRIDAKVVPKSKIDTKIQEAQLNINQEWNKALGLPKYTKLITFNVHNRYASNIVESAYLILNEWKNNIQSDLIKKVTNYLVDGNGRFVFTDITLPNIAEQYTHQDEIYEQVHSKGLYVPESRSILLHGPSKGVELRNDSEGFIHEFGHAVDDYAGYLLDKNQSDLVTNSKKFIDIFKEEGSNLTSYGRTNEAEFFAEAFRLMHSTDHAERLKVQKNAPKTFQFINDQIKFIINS
Mtb FBA inh – Mtb FBA enzyme inhibitors, primary screen, biochemical, fluorescence, strain H37Rv | Fructose-bisphosphate aldolase (Mycobacterium tuberculosis (strain ATCC 25618 / H37Rv)), … | purified M. tuberculosis FBA, fluorescence read-out | inhibition, % at 1 µM | hit rate 2.3% among 360,000 | AID 588726, 2011;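 also: 0% = vehicle and 100% = reference inhibitor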
Mtb FBA inh conf – M. tuberculosis aldolase blockers, biochemical, fluorescence, strain H37Rv, confirmation | shares compounds with Mtb FBA inh | purified M. tuberculosis FBA, fluorescence read-out | inhibition, % at 1 µM | hit rate 78% among 5,600 | AID 651616, 2012;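 also: 0% = vehicle wells and 100% = reference inhibitor wells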
GDH-TPI counter-2 – GDH-TPI coupling enzyme inhibitors, artefact control for M. tuberculosis FBA inhibitor project, biochemical, fluorescence, high throughput; inhibition, % at 1 µM; GDH-TPI coupled enzyme counterscreen; AID 652141, 2013; shares compounds with Mtb FBA inh; hit rate 81% among 5,600; in the data active = inhibition above about 10%
GDH-TPI DR – GDH-TPI coupling enzyme inhibitors, dose response, artefact control for M. tuberculosis FBA inhibitor project, biochemical, fluorescence, IC50 | shares compounds with Mtb FBA inh | GDH-TPI coupled enzyme assay, artifact counterscreen | IC50, µM | hit rate 79% among 170 | AID 652145, 2013; call rule not given here
Active calls of the source: *; u = inconclusive; x = not tested or not shown; + = active, no number. Rule as the data show it, unless noted: active = inhibition above about 27%; inactive = the rest.

SMILES	BoNT-F LC inh	GDH-TPI counter-1	BoNT A protease	Bead autofluor	Anthrax LF inh2	Mtb FBA inh	Mtb FBA inh conf	GDH-TPI counter-2	others
CN(C)c1nc(OCc2ccccc2)c2ncc(=O)[nH]c2n1	-2.4	16.9	-0.6	6564	-7.9	31.3*	10.2	-4.4	GDH-TPI DR=4.87*
CCCCc1nc(N2CCOCC2)c(C#N)c2c1CCCC2	13.1	8.9	1.0	4929	1.6	15.1	x	x
COc1cccc(C(=O)OCC(=O)NCCCc2ccccc2)c1	-20.6	-6.6	-3.1	3787	4.4	1.6	x	x
Cc1nc2scc(C)n2c(=O)c1S(=O)(=O)NC(C)c1ccccc1 (centres undefined)	10.3	26.9	1.5	4230	1.3	37.4*	40.2*	36.7*
CN1CCN(C(=O)c2ccc3nc(-c4ccccc4)c(-c4ccccc4)nc3c2)CC1	-4.8	10.4	-0.6	3933	-8.6	30.2*	168.1*	135.2*
C/C(O)=c1/cnc2nc3ccccc3n2c1=O	-5.5	24.1	-0.4	2154	-0.2	29.8*	23.5	20.9*
CC(NC(=O)CSc1ncn[nH]1)c1ccc(Cl)cc1Cl (centres undefined)	25.0	6.5	-3.2	3441	-2.0	2.4	x	x
O=C(CN1C(=O)c2cccc3cccc(c23)C1=O)N1CCCCCC1	6.0	26.8	4.6	14957	-2.7	33.0*	96.1*	85.3*
Cc1cc(C)n(-c2nc(NCc3cccnc3)c3c4c(sc3n2)COC(C)(C)C4)n1	0.5	13.6	-0.6	2156	-2.6	62.9*	80.5*	62.7*
CCCNC(=O)C1(C)CCN(C(=O)c2oc3ccccc3c2C)C1 (centres undefined)	2.9	14.3	-0.1	3839	-2.5	2.9	x	x
COc1cccc(C2Nc3ccc4ccccc4c3C3=C2C(=O)CC(C)(C)C3)c1OCC(=O)O (centres undefined)	-23.2	9.4	-0.9	3873	-14.0	64.7*	132.1*	113.5*
CC(C)(C)C1CCc2c(C(=O)NNC(=O)CCCC(=O)O)csc2C1 (centres undefined)	-2.8	6.1	0.1	2536	0.7	-0.6	x	x
CCc1c(C)sc(NC(=O)CC#N)c1C#N	-4.4	10.7	1.9	8317	3.8	2.7	x	x
CCCCN(CC)CCCNC(=O)C1CCN(c2ncnc3c2sc2cccc(F)c23)CC1	-0.4	2.7	1.0	4979	-2.4	1.9	x	x
CCN(Cc1ccccc1)c1ccc(/C=N/N=C(N)N)cc1	-3.2	23.6	-0.2	2020	-3.0	16.0	x	x
O=c1cc(CN2CCOCC2)c2cc(Cl)ccc2o1	-13.9	11.0	-0.8	3912	-4.4	-3.6	x	x
CCOC(=O)/C=C1\SCC(=O)N1CC(=O)NC(C)c1ccc(F)cc1 (centres undefined)	5.0	-1.1	1.3	7584	-4.6	0.4	x	x
CCN(C(=O)COC(=O)c1cccc(S(=O)(=O)NCc2ccccc2)c1)c1ccccc1	x	-2.1	x	x	x	0.4	x	x
COc1cc2c(cc1NC(=S)Nc1cccc(C)c1)oc1ccccc12	-9.6	31.0*	-1.1	11462	-2.9	86.7*	11.7	-4.2	GDH-TPI DR=>10
c1ccc2c(NCCc3c[nH]c4ccccc34)c3ccccc3nc2c1	-13.9	10.8	-4.8	3288	-13.3	39.3*	116.3*	94.8*
CCC(c1nc2ccccc2[nH]1)N(CCCn1ccnc1)C(=O)c1ccc(C(F)(F)F)cc1 (centres undefined)	-13.9	x	-1.0	6131	-3.4	23.3	x	x
Cc1ccc(S(=O)(=O)N2CCN(C(=O)c3ccccc3)C2C(C)C)cc1 (centres undefined)	1.9	6.4	0.4	6713	2.6	-1.0	x	x
Nc1[nH]c(=O)ncc1F	-14.0	-15.0	-0.5	5397	-6.1	-0.7	x	x
CCOC(=O)c1cc(Cl)c2c(ccc3ccccc32)n1	2.3	8.8	-0.3	3650	-2.8	0.6	x	x
C/C(=N\NC(N)=S)c1ccc(-n2ccnc2)cc1	1.9	15.8	-0.9	3815	2.2	-0.5	x	x
SMILES	BoNT-F LC inh	GDH-TPI counter-1	BoNT A protease	Bead autofluor	Anthrax LF inh2	Mtb FBA inh	Mtb FBA inh conf	GDH-TPI counter-2	others
Cc1cc(OCC(=O)N2C[C@H]3C[C@@H](C2)c2cccc(=O)n2C3)c2c(C)cc(=O)oc2c1	-4.4	16.7	0.3	4071	1.5	34.1*	+	+
O=C1CN(Cc2ccccc2)C(=NCc2ccco2)S1	4.3	3.3	-0.5	4630	-0.2	27.8*	183.8*	162.8*
CCN(CC)CCCNC(=O)CCc1c(C)n(CC)c2cc(-c3ccccc3OC)nn2c1=O	-21.9	-6.6	1.1	4247	-15.6	65.0*	195.4*	118.2*
Cc1nc2ccc(NC(=O)c3ccco3)cc2nc1C	1.2	1.6	-0.1	3364	-9.5	5.8	x	x
CC(C)Cc1nc(N2CCOCC2)c(C#N)c2c1COC(C)(C)C2	8.2	9.8	-0.6	2723	-1.0	36.5*	-1.4	-1.1
Cc1ccc(COC(=O)c2nn(-c3ccccc3)nc2N)cc1	-5.9	1.3	-0.5	4059	-0.8	85.6*	3.1	-4.3
Cc1ccc(-c2cn3c(=O)cc(C)[nH]c3n2)cc1	15.8	13.3	0.9	2832	-3.2	52.6*	55.3*	75.4*
Cc1ccnc(SCc2cn3c(C)cc(C)nc3n2)n1	-2.6	-5.1	-0.5	4183	-7.4	99.7*	45.7*	48.1*
Cc1cc(C)cc(C(O)c2ncc(-c3ccc(F)cc3)[nH]2)c1 (centres undefined)	-3.1	12.4	-0.1	3687	-0.8	6.7	x	x
CN(Cc1ccccc1)C(=O)C(C(=O)c1ccc(F)cc1)n1cc(Cl)ccc1=O (centres undefined)	-4.8	1.6	-1.4	4243	-7.7	-0.3	x	x
COC(=O)C(C)Oc1cc(C)ccc1COc1ccc(-n2nc(C)n(C(F)F)c2=O)cc1 (centres undefined)	u	-3.8	-1.9	3772	4.6	-0.8	x	x
CCc1cccc(NC(=O)NC(=O)Cn2nnc(C(=O)OC)c2C(=O)OC)c1	3.3	-5.2	-0.1	10112	0.8	1.1	x	x
